# From publication PMC7862700, “An all-to-all approach to the identification of sequence-specific readers for epigenetic DNA modifications on cytosine”
# Tests used:
# Assay in all cases: DAPPL (digital affinity profiling via proximity ligation, sequencing); 10 mM Tris-HCl pH 7.5, 50 mM NaCl, 1 mM DTT, 4% glycerol, room temperature, 30 min; GST-TFs on glutathione beads, 16-mer random dsDNA library, 0.1% formaldehyde crosslink after washing; high values mean tight binding
# [1] = target: T1, FEV (Homo sapiens, UniProt Q99581 1-238); settings: protein: recombinant; tags: N-terminal GST; dsDNA, one strand shown
# T1 sequence: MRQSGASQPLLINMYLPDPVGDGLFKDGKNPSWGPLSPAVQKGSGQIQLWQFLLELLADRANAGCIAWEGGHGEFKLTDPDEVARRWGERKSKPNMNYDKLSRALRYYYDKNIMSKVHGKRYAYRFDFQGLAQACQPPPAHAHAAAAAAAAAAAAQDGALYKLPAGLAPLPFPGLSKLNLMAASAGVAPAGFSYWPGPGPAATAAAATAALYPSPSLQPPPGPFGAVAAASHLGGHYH
# Method in brief: (§1)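 Binding signal is each hexamer's read frequency for a factor divided by its frequency in the tag-only sample. The factors were GST-fused human transcription factors from yeast, captured on glutathione beads, DNA-barcoded and pooled with that sample. Pools were incubated with 200 nmole of a random double-stranded 16-mer DNA library in Tris/NaCl/DTT/glycerol buffer at room temperature for 30 min, then washed, crosslinked with 0.1% formaldehyde, proximity-ligated with BsaI/T4 ligase (1 h, 37 °C), PCR-amplified and sequenced on an Illumina NextSeq500.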
# [2] = target: ETV5 (Homo sapiens, UniProt P41161 1-510); settings: protein: recombinant; tags: N-terminal GST; dsDNA, one strand shown
# Method in brief: as §1
# [3] = target: HSF1 (Homo sapiens, UniProt Q00613 1-529); settings: protein: recombinant; tags: N-terminal GST; chain copies: 3; dsDNA, one strand shown
# Method in brief: as §1
# [4] = target: T2, SPIC (Homo sapiens, UniProt Q8N5J4 1-248); settings: protein: recombinant; tags: N-terminal GST; dsDNA, one strand shown
# T2 sequence: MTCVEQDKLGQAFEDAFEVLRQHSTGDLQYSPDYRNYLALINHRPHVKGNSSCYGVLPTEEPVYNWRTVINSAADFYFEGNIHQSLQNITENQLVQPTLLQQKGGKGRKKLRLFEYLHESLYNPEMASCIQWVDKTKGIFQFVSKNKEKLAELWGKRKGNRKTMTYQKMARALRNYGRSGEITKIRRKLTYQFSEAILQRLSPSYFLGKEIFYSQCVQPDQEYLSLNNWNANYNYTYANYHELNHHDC
# Method in brief: as §1
# [5] = target: ELF4 (Homo sapiens, UniProt Q99607 1-663); settings: protein: recombinant; tags: N-terminal GST; dsDNA, one strand shown
# Method in brief: as §1
# [6] = target: T3, ELK4 (Homo sapiens, UniProt P28324-2 1-405); settings: protein: recombinant; tags: N-terminal GST; dsDNA, one strand shown
# T3 sequence: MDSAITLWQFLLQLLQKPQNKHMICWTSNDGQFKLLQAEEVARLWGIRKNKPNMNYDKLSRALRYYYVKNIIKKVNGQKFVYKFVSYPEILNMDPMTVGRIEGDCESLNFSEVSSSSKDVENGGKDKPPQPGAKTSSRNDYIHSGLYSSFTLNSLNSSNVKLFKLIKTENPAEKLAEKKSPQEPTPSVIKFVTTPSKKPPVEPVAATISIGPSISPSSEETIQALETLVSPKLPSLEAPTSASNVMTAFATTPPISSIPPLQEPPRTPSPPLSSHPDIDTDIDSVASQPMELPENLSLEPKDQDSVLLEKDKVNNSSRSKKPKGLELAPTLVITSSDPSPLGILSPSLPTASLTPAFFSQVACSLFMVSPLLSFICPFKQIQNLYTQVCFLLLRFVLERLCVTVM
# Method in brief: as §1
# [7] = target: T4, ETV2 (Homo sapiens, UniProt O00321 1-342); settings: protein: recombinant; tags: N-terminal GST; dsDNA, one strand shown
# T4 sequence: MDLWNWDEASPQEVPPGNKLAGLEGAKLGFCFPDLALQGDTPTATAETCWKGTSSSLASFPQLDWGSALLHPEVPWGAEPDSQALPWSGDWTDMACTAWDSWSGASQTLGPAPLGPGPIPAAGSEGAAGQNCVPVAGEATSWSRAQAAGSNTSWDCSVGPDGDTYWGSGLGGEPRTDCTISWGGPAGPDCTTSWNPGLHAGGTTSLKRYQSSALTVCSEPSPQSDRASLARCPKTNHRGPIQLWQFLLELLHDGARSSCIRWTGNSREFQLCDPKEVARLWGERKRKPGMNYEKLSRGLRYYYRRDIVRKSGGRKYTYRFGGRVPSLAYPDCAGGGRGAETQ
# Method in brief: as §1
# [8] = target: T5, ELF3 (Homo sapiens, UniProt P78545 1-371); settings: protein: recombinant; tags: N-terminal GST; dsDNA, one strand shown
# T5 sequence: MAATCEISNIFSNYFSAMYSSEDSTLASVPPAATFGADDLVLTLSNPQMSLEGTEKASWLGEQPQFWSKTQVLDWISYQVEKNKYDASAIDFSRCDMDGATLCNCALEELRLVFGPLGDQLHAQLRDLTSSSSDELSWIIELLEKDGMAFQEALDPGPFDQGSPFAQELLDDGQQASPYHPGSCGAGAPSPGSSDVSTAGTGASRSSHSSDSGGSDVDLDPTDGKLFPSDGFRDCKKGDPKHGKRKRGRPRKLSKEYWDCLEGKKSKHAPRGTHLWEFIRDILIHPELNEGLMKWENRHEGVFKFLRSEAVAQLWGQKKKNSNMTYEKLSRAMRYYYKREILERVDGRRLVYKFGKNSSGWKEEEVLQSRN
# Method in brief: as §1
# [9] = target: CRX (Homo sapiens, UniProt O43186 1-299); settings: protein: recombinant; tags: N-terminal GST; dsDNA, one strand shown
# Method in brief: as §1
# [10] = target: ETV1 (Homo sapiens, UniProt P50549 1-477); settings: protein: recombinant; tags: N-terminal GST; dsDNA, one strand shown
# Method in brief: as §1
# [11] = target: T6, ERF (Homo sapiens, UniProt P50548 1-548); settings: protein: recombinant; tags: N-terminal GST; dsDNA, one strand shown
# T6 sequence: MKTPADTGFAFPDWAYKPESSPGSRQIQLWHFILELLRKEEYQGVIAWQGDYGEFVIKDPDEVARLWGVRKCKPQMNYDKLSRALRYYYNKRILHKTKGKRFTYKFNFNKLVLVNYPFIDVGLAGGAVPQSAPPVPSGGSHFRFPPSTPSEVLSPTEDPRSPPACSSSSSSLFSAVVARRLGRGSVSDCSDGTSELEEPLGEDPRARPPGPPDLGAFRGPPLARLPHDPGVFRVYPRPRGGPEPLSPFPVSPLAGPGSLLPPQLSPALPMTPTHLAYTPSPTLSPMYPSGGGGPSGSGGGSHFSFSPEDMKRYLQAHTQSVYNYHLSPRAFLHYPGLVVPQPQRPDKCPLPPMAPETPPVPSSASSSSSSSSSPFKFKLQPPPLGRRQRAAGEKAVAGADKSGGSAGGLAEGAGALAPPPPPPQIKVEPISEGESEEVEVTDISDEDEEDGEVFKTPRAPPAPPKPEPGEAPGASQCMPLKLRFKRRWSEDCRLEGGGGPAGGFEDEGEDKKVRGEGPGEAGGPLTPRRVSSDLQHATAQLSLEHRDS
# Method in brief: as §1
# [12] = target: T7, ETV3L (Homo sapiens, UniProt Q6ZN32 1-361); settings: protein: recombinant; tags: N-terminal GST; dsDNA, one strand shown
# T7 sequence: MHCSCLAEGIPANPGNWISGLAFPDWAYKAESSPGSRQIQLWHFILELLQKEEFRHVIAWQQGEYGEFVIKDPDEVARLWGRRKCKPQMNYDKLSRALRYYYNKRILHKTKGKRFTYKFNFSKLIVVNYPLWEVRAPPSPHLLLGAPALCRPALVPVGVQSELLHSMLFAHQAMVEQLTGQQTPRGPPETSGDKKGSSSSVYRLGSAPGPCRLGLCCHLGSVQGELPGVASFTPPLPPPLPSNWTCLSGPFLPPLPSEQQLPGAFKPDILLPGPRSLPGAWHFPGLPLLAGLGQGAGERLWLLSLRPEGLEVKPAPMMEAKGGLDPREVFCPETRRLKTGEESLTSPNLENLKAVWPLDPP
# Method in brief: as §1
# [13] = target: T8, ETS2 (Homo sapiens, UniProt P15036 1-469); settings: protein: recombinant; tags: N-terminal GST; dsDNA, one strand shown
# T8 sequence: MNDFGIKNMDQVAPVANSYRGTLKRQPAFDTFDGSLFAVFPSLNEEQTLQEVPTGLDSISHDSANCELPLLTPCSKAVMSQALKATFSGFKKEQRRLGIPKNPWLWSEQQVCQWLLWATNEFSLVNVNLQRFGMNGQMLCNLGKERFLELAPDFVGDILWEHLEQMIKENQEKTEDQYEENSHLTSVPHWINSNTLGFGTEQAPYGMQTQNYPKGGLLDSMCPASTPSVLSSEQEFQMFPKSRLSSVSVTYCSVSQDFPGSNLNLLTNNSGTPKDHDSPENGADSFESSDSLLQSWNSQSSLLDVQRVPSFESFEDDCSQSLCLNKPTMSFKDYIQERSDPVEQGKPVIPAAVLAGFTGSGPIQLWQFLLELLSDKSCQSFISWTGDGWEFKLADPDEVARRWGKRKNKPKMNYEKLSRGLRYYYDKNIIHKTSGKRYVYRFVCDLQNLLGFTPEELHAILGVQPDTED
# Method in brief: as §1
# [14] = target: T9, SPDEF (Homo sapiens, UniProt O95238 1-335); settings: protein: recombinant; tags: N-terminal GST; dsDNA, one strand shown
# T9 sequence: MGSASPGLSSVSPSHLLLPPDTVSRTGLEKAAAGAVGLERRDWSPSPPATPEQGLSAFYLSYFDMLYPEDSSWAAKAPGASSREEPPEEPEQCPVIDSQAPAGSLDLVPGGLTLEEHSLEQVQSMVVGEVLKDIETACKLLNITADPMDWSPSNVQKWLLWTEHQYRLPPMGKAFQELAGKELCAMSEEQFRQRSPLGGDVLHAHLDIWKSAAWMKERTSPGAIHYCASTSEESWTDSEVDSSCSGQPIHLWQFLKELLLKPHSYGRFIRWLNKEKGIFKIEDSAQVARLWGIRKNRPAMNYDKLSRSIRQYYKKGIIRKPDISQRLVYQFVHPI
# Method in brief: as §1
# [15] = target: T10, ETV7 (Homo sapiens, UniProt Q9Y603 1-341); settings: protein: recombinant; tags: N-terminal GST; dsDNA, one strand shown
# T10 sequence: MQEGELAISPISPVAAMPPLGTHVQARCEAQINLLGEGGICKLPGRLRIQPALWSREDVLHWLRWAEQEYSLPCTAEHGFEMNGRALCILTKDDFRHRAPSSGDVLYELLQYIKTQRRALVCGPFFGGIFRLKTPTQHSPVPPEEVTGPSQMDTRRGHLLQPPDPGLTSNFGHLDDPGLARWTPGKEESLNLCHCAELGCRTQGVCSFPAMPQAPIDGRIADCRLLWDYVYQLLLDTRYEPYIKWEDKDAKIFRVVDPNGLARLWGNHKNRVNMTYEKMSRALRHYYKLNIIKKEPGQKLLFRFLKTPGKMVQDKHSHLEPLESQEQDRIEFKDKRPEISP
# Method in brief: as §1
# [16] = target: T11, ELF5 (Homo sapiens, UniProt Q9UKW6-2 1-255); settings: protein: recombinant; tags: N-terminal GST; dsDNA, one strand shown
# T11 sequence: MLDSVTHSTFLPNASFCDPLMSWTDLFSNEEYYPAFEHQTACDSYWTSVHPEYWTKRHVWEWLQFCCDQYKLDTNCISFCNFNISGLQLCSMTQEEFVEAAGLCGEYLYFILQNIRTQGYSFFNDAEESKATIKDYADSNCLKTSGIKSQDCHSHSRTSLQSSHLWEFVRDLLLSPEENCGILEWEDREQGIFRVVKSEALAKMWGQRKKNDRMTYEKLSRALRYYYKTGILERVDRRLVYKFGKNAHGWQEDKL
# Method in brief: as §1
# [17] = target: T12, ETV3 (Homo sapiens, UniProt P41162-2 1-143); settings: protein: recombinant; tags: N-terminal GST; dsDNA, one strand shown
# T12 sequence: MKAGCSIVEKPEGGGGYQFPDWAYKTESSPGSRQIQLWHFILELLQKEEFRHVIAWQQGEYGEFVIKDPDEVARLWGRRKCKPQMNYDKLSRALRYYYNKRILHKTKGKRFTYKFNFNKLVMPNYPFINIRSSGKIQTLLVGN
# Method in brief: as §1
# [18] = target: ETV6 (Homo sapiens, UniProt P41212 1-452); settings: protein: recombinant; tags: N-terminal GST; dsDNA, one strand shown
# Method in brief: as §1
# ETV5, sequence (P41161 whole entry): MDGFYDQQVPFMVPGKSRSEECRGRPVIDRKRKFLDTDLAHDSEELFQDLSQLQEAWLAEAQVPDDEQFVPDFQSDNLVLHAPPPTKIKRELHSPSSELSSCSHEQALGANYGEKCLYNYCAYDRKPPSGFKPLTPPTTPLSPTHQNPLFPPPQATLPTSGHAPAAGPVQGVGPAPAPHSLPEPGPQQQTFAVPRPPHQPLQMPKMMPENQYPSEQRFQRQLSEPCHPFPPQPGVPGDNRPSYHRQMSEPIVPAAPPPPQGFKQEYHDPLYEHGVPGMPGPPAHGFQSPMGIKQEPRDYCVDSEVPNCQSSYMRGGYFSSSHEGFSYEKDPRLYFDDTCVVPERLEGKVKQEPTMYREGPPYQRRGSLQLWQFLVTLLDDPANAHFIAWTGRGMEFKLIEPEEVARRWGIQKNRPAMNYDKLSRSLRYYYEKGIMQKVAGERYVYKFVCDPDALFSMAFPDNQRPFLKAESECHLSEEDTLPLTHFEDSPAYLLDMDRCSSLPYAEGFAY
# ETV1, sequence (P50549 whole entry): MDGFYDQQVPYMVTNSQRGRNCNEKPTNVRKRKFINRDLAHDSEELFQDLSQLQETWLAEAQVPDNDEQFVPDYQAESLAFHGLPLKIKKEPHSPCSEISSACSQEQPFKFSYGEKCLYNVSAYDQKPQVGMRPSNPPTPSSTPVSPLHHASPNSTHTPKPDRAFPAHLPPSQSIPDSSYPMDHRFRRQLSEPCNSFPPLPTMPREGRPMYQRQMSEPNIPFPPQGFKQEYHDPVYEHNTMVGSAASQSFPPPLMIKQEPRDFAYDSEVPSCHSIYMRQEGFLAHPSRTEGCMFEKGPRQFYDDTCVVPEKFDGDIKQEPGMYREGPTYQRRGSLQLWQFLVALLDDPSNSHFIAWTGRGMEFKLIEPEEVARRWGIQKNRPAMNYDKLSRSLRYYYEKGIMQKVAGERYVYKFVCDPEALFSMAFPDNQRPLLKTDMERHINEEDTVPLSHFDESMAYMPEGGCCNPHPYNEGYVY
# ELF4, sequence (Q99607 whole entry): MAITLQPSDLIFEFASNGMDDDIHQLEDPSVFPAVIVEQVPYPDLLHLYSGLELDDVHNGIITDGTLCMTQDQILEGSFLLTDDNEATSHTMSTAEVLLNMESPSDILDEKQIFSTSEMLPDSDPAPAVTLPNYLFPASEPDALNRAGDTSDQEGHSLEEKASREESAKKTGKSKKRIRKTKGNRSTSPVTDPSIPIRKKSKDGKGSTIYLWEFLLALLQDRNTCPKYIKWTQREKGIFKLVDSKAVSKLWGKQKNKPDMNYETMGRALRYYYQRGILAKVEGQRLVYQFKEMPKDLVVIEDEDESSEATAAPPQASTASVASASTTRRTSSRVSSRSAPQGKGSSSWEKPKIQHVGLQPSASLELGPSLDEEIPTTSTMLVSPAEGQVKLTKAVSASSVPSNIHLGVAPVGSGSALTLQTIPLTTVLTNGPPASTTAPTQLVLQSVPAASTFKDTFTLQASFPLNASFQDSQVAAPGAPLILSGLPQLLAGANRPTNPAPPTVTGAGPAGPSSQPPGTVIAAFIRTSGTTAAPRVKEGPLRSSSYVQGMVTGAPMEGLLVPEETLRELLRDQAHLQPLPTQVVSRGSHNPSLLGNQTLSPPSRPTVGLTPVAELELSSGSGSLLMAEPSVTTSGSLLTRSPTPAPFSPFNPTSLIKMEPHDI
# ETV6, sequence (P41212 whole entry): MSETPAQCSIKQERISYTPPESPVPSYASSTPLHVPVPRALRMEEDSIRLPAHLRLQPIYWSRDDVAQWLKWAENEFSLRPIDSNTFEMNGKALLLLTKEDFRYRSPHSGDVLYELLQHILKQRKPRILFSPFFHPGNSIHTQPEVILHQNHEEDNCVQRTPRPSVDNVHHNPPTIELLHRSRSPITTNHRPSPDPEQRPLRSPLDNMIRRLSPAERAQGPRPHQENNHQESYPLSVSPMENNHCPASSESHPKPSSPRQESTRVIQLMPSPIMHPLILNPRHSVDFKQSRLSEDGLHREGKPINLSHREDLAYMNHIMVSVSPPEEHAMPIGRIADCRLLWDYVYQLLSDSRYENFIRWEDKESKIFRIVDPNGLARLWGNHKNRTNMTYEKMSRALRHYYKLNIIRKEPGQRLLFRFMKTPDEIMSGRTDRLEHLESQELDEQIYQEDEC
# HSF1, sequence (Q00613 whole entry): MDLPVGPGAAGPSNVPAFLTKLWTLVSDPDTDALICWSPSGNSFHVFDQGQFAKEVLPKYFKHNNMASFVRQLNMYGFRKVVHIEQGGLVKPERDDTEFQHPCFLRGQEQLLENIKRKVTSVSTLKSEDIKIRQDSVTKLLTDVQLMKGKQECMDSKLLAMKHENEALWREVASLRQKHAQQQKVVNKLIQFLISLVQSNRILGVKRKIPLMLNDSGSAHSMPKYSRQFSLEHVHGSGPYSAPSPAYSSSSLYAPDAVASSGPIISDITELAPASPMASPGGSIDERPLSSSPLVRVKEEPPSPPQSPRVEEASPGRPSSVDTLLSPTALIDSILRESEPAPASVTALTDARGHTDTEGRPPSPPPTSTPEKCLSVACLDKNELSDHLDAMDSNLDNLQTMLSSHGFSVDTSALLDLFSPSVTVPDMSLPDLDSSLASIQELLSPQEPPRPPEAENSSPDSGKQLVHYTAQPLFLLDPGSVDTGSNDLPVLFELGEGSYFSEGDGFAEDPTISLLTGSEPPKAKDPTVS
# CRX, sequence (O43186 whole entry): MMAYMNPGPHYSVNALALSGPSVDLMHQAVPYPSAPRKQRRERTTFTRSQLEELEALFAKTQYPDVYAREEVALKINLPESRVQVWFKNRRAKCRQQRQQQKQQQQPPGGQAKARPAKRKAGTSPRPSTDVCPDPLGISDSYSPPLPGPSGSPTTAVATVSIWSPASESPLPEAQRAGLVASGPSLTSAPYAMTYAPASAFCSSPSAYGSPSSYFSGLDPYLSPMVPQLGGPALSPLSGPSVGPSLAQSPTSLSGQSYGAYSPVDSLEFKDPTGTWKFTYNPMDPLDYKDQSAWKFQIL
sequence,measurement,setting,value
TTTCTT,binding signal,[1],"1.23 fold enrichment (6-mer frequency, TF over GST control)"
same,binding signal,[2],"1.22 fold enrichment (6-mer frequency, TF over GST control)"
same,binding signal,[3],"1.7 fold enrichment (6-mer frequency, TF over GST control)"
same,binding signal,[4],"1.24 fold enrichment (6-mer frequency, TF over GST control)"
same,binding signal,[5],"1.33 fold enrichment (6-mer frequency, TF over GST control)"
same,binding signal,[6],"1.17 fold enrichment (6-mer frequency, TF over GST control)"
same,binding signal,[7],"1.24 fold enrichment (6-mer frequency, TF over GST control)"
same,binding signal,[8],"1.3 fold enrichment (6-mer frequency, TF over GST control)"
same,binding signal,[9],"1.46 fold enrichment (6-mer frequency, TF over GST control)"
same,binding signal,[10],"1.38 fold enrichment (6-mer frequency, TF over GST control)"
same,binding signal,[11],"1.22 fold enrichment (6-mer frequency, TF over GST control)"
same,binding signal,[12],"1.34 fold enrichment (6-mer frequency, TF over GST control)"
same,binding signal,[13],"1.32 fold enrichment (6-mer frequency, TF over GST control)"
same,binding signal,[14],"1.19 fold enrichment (6-mer frequency, TF over GST control)"
same,binding signal,[15],"1.37 fold enrichment (6-mer frequency, TF over GST control)"
same,binding signal,[16],"1.31 fold enrichment (6-mer frequency, TF over GST control)"
same,binding signal,[17],"1.34 fold enrichment (6-mer frequency, TF over GST control)"
same,binding signal,[18],"1.23 fold enrichment (6-mer frequency, TF over GST control)"
